Assay results reported in PubChem BioAssay AID435022 (Sanford-Burnham Center for Chemical Genomics, 2010).
Values joined by “and” are separate entries in the source; they are usually repeats but may differ in a detail not shown here. Identical values can stand only once. In all, about 330,000 compounds went through this assay and about 1,100 (0.33%) were called active. This is one part of a sample in which actives are shown more often than they occur. Rule as the data show it: active = inhibition above about 35%; inactive = the rest. Where a structure was tested more than once in an assay, its records may differ in their call.

Assay: inhibitors of PMA/ionomycin-induced NF-kB reporter, 697 cells, primary screen, B-cell NF-kB inhibitor project, cell-based, luminescence, uHTS (AID 435022)
Conditions: 697 B-cell NF-kB luciferase reporter, 16 h, at 4 µM, stronger effect = higher value

Row | SMILES | inhibition
1 | C[C@@H]1O[C@@H](OC[C@H]2O[C@@H](Oc3c(-c4ccc(O)cc4)oc4cc(O)cc(O)c4c3=O)[C@H](O)[C@@H](O)[C@@H]2O)[C@H](O)[C@H](O)[C@H]1O | 3.19% (inactive)
2 | O=C1Nc2ccc(Br)cc2/C1=N/N=C/C1=C(N2CCOCC2)C(=C\c2ccccc2)/CC1 | 13.3% (inactive)
3 | Cc1n[nH]c(C)c1S(=O)(=O)N1CCCC(C(=O)Nc2ccc(Br)cc2)C1 (centres undefined) | -12.3% (inactive)
4 | Cc1c(Cl)cnc(NC(=O)COC(=O)C2CCCC2)c1Cl | 2.7% (inactive)
5 | O=C(O)c1n[nH]nc1-c1ccccc1 | 14.7% (inactive)
6 | Cn1c(-c2ccc(F)cc2)cc2onc(-c3ccccc3Cl)c2c1=O | -275% (inactive)
7 | CC(=O)c1nc2ccccc2n1Cc1ccccc1 | 3.31% (inactive)
8 | CCn1c(O)c(N=NC(=O)c2cccc(S(=O)(=O)N3CCCCC3)c2)c2ccccc21 | -4.54% (inactive)
9 | COC(=O)c1ccc(C2C3=C(Nc4nnnn42)c2ccccc2OC3)cc1 (centres undefined) | 3.54% (inactive)
10 | Cc1cc(Nc2cc(N3CCN(C)CC3)nc(Sc3ccc(NC(=O)C4CC4)cc3)n2)n[nH]1 | 37% (active)
11 | Cn1c(=O)n(C)c2cc(C(=O)Nc3ccc(Br)cc3)ccc21 | 9.51% (inactive)
12 | CC(=O)Nc1ccc(S(=O)(=O)NC2(C(F)(F)F)C(=O)Nc3c2c(=O)[nH]c(=O)n3Cc2ccccc2)cc1 (centres undefined) | 3.75% (inactive)
13 | CCc1ccc(CNC(=O)CCc2nc(-c3cccs3)no2)cc1 | -6.74% (inactive)
14 | C=CCOc1ccc(/C=C2\SC(=S)N(CCC(=O)O)C2=O)cc1 | 62.4% (active)
15 | Cc1ccccc1C(=O)NNC(=O)CN1C(=O)c2ccccc2C1=O | 8.67% (inactive)
16 | Cc1nc(Cl)c(C#N)c2c1CCCC2 | 22.3% (inactive)
17 | O=C(O)CN(Cc1ccco1)S(=O)(=O)c1ccccc1 | 18.8% (inactive)
18 | CCOC(=O)CSC1=N/C(=C/c2ccc(-n3cncn3)cc2)C(=O)N1C(C)=O | 6.08% (inactive)
19 | Cc1cnc(C(=O)Oc2cccc(Cl)c2Cl)cn1 | 9.86% (inactive)
20 | Cc1[nH]nc(SCC(=O)NCC(C)C)c1[N+](=O)[O-] | 9.07% (inactive)

Row | SMILES | inhibition
21 | COc1cc(NC(=O)C2CC(c3ccccc3O)=NO2)c(OC)cc1Cl (centres undefined) | 10.9% (inactive)
22 | CCCCCCCCCCOC(=O)C[N+](C)(C)CC1CCCCC1O (centres undefined) | 10.5% (inactive)
23 | C=CC1=C(C(=O)O)N2C(=O)[C@@H](NC(=O)/C(=N/OCC(=O)O)c3csc(N)n3)[C@H]2SC1 | 21.7% (inactive)
24 | O=C(NCCCN1CCOCC1)c1cc(-c2cccc(O)c2)on1 | 14.1% (inactive)
25 | C/C=C(/C)C(=O)OC1Cc2c(ccc3ccc(=O)oc23)OC1(C)C (centres undefined) | 47.2% (active)
26 | COc1cc2c(cc1OC)CN(C(=O)c1ccc(S(=O)(=O)N3CCCCCC3)cc1)CC2 | 22.3% (inactive)
27 | CC12CN3CCN(CC(C3)/C1=N\NC(=O)c1ccccc1N)C2 | -5.67% (inactive)
28 | NC(=O)C1CCN(C(=O)CC2C(=O)NCCN2Cc2cccc(Oc3ccccc3)c2)CC1 (centres undefined) | -2.05% (inactive)
29 | CC1=C(C(=O)OC2CCCCC2)C(c2cccnc2)n2ncnc2N1 (centres undefined) | -21.7% (inactive)
30 | COc1ccc(C(=O)CSc2n[nH]c(N)n2)cc1 | 4.97% (inactive)
31 | Cc1ccc(-c2c[n+](CC(=O)Nc3ccccc3)c3n2CCC3)cc1 | -7% (inactive)
32 | CN1CC(c2ccccc2)C2(COc3ccccc3C2=O)C12C(=O)Nc1ccccc12 (centres undefined) | 11.7% (inactive)
33 | Cc1ccc(C(=O)C[n+]2cc(-c3ccccc3)n3c2CCCCC3)cc1 | 38.8% (active) and 16% (inactive)
34 | CCn1c(O)c(N=NC2=NC(=O)CS2)c2cc(C)ccc21 | 44.4% (active)
35 | Cc1nc2ccccc2c(=O)n1-c1ccc(F)c(NC(=O)c2cccs2)c1 | -10.2% (inactive)
36 | Cc1oc2c(C)c3oc(=O)c(CC(=O)N[C@@H](CC(C)C)C(=O)N[C@@H](Cc4ccccc4)C(=O)O)c(C)c3cc2c1C | 22.3% (inactive)
37 | CCOC(=O)N1CCN(S(=O)(=O)c2ccc(-n3cnnn3)cc2)CC1 | -11.9% (inactive)
38 | OCCCNc1nccc(-c2cc(Nc3cccc(Cl)c3)ncn2)n1 | 67.2% (active)
39 | COc1cccc(Oc2ccc(N)cc2)c1 | -22.3% (inactive)
40 | C=CCSc1nc(N)cc(=O)[nH]1 | 36.8% (active)

Row | SMILES | inhibition
41 | O=C(CCCC(=O)N1CCN(c2cccc(Cl)c2)CC1)c1ccccc1 | 5.77% (inactive)
42 | O=C(C1CCC1)N1CCN(S(=O)(=O)c2ccc([N+](=O)[O-])cc2)CC1 | 38.2% (active)
43 | CCOC(=O)C1CCN(C(=O)C2(NC(=O)Nc3cccc(F)c3)CCCCC2)CC1 | 14% (inactive)
44 | CN(C(=O)COc1nnc(-c2cccs2)c(-c2cccs2)n1)c1ccccc1 | 2.99% (inactive)
45 | Cc1ccc(-n2ncc3c2CCCC3NC(=O)c2cnccn2)cc1C (centres undefined) | -27.6% (inactive)
46 | Cc1cc(=O)oc2c(C(=O)c3ccccc3)c(OCC(N)=O)ccc12 | -14.5% (inactive)
47 | Cc1onc(-c2c(F)cccc2Cl)c1C(=O)OCC(=O)N1C(C)CCCC1C (centres undefined) | -2.55% (inactive)
48 | CC(C)C[C@@H](N)c1nnc(SCC(=O)c2ccc(Cl)cc2)o1 | 67.6% (active)
49 | O=C(C1CCCN(S(=O)(=O)c2ccc([N+](=O)[O-])cc2)C1)N1CCCCC1 (centres undefined) | -4.88% (inactive)
50 | CC1CCCN(C(=O)CN2C(=O)c3ccccc3S2(=O)=O)C1 (centres undefined) | -17.2% (inactive)
51 | CCCCn1c(N)c(N(CCC(C)C)C(=O)COC(=O)c2ccc(CC)cc2)c(=O)[nH]c1=O | -5.34% (inactive)
52 | COc1ccc(S(=O)(=O)N2CCN(C(=O)c3cccs3)CC2)cc1OC | 10.3% (inactive)
53 | CCc1ccnc(NC(=O)Nc2ccc(OCc3ccccc3)cc2)c1 | 6.55% (inactive)
54 | S=C(c1ccc(-c2ccccc2)o1)N1CCCCC1 | -134% (inactive)
55 | CC(C)(C)c1ccc(Oc2ccc(N)cc2)cc1 | 79% (active)
56 | CCOC(=O)C1C(=O)NCC1c1ccccc1 (centres undefined) | 12.8% (inactive)
57 | Cc1ccc(NC(=O)c2cc([N+](=O)[O-])ccc2Cl)c(O)c1 | 38.8% (active)
58 | COC(=O)c1ccccc1NC(=O)C1CC(=O)N(c2ccc(OC)cc2)C1 (centres undefined) | 2.44% (inactive)
59 | COc1ccc(CNc2nc(NCc3ccc(OC)cc3)c3ncn(C4CCCC4)c3n2)cc1 | -55.3% (inactive)
